Measurements from article PMC7862700, “An all-to-all approach to the identification of sequence-specific readers for epigenetic DNA modifications on cytosine”.

Experiments:
Assay in all cases: DAPPL (digital affinity profiling via proximity ligation, sequencing); 10 mM Tris-HCl pH 7.5, 50 mM NaCl, 1 mM DTT, 4% glycerol, room temperature, 30 min; GST-TFs on glutathione beads, 16-mer random dsDNA library, 0.1% formaldehyde crosslink after washing; high values mean tight binding
Conditions in all cases: protein: recombinant; tags: N-terminal GST; dsDNA, one strand shown
[1] = target: T1, ELK1 (Homo sapiens, UniProt P19419 1-428)
T1 sequence: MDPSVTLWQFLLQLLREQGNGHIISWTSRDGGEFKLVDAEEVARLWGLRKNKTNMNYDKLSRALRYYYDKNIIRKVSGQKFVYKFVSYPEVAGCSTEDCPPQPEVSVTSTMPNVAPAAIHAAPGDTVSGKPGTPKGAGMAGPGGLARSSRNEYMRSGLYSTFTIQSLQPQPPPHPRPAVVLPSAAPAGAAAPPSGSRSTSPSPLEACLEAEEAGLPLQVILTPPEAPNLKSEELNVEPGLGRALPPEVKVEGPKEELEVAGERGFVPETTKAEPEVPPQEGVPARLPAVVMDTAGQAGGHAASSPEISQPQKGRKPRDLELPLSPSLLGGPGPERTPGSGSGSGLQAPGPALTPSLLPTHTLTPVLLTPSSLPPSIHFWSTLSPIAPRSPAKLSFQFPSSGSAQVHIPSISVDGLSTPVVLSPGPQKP
Method in brief: (§1)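 A tag-only sample was pooled with DNA-barcoded human transcription factors that had been expressed in yeast as GST fusions and captured on glutathione beads. The pools were incubated for 30 min at room temperature with 200 nmole of a random double-stranded 16-mer DNA library in Tris/NaCl/DTT/glycerol buffer, then washed, crosslinked with 0.1% formaldehyde, proximity-ligated (BsaI/T4 ligase, 1 h, 37 °C), PCR-amplified and sequenced on an Illumina NextSeq500. Binding signal is each hexamer's read frequency for a factor divided by its frequency for the tag-only sample.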

[2] = target: T2, GABPA (Homo sapiens, UniProt Q06546 1-454)
T2 sequence: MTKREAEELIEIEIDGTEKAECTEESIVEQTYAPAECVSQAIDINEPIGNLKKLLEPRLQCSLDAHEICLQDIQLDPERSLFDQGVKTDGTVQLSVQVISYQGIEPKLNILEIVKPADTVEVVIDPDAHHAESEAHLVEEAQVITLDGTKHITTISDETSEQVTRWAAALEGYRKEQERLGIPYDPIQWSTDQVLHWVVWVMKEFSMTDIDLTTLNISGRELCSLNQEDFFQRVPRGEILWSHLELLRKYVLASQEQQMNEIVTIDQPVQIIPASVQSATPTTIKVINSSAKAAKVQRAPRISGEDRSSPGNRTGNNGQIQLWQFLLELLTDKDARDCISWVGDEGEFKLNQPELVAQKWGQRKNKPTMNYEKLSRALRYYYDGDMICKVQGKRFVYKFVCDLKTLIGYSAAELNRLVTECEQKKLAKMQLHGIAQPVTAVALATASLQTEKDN
Method in brief: as §1

[3] = target: T3, ERG (Homo sapiens, UniProt P11308 1-479)
T3 sequence: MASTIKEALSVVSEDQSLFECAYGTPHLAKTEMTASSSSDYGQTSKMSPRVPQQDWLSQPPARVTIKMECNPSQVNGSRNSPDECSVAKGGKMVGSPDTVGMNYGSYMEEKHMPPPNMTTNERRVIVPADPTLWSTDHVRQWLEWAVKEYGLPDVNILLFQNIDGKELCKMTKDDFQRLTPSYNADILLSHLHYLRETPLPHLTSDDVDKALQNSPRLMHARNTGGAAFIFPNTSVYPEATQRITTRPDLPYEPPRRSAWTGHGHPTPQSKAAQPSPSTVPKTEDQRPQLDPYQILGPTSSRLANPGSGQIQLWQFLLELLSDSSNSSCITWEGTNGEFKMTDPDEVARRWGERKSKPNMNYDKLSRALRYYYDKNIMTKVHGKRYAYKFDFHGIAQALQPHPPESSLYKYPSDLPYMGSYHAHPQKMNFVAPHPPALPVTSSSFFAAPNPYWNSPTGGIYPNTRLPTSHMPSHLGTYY
Method in brief: as §1

[4] = target: ELF1 (Homo sapiens, UniProt P32519 1-619)
Method in brief: as §1

[5] = target: T4, EHF (Homo sapiens, UniProt Q9NZC4 1-300)
T4 sequence: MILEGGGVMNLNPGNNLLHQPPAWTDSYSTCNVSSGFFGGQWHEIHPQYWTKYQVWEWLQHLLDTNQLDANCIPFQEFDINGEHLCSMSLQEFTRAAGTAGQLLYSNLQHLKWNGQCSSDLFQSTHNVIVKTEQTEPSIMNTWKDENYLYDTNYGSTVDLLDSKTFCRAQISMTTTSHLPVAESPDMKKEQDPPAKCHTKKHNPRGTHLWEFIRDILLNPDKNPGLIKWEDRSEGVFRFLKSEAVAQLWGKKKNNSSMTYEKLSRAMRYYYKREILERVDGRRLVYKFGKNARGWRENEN
Method in brief: as §1

[6] = target: T5, FEV (Homo sapiens, UniProt Q99581 1-238)
T5 sequence: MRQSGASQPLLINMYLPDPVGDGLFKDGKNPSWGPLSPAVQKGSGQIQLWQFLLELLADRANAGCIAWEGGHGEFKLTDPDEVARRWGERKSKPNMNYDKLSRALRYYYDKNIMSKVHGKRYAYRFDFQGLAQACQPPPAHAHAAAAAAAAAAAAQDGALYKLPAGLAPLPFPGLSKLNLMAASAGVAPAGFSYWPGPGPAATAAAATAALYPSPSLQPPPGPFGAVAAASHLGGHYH
Method in brief: as §1

[7] = target: ETV5 (Homo sapiens, UniProt P41161 1-510)
Method in brief: as §1

[8] = target: ELF4 (Homo sapiens, UniProt Q99607 1-663)
Method in brief: as §1

[9] = target: T6, ELK4 (Homo sapiens, UniProt P28324-2 1-405)
T6 sequence: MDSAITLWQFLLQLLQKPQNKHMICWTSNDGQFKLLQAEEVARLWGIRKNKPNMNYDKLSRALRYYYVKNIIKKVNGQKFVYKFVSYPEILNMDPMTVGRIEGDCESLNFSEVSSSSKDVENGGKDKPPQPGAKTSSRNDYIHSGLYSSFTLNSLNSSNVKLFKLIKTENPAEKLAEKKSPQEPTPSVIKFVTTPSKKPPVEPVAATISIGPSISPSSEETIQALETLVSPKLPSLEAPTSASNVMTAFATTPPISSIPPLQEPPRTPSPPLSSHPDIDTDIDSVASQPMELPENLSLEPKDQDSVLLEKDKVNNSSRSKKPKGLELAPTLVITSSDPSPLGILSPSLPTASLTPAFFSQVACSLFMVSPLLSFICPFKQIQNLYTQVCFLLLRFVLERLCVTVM
Method in brief: as §1

[10] = target: T7, ELF3 (Homo sapiens, UniProt P78545 1-371)
T7 sequence: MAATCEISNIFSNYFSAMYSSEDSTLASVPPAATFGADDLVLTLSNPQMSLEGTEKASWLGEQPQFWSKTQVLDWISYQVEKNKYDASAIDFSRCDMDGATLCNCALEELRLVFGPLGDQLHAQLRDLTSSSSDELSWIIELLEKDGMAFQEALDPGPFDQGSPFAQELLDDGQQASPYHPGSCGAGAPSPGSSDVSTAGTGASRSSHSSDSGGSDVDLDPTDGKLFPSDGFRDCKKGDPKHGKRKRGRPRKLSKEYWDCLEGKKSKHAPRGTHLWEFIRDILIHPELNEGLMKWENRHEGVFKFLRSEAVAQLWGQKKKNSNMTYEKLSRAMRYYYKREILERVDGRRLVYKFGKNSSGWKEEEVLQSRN
Method in brief: as §1

[11] = target: ETV1 (Homo sapiens, UniProt P50549 1-477)
Method in brief: as §1

[12] = target: T8, ERF (Homo sapiens, UniProt P50548 1-548)
T8 sequence: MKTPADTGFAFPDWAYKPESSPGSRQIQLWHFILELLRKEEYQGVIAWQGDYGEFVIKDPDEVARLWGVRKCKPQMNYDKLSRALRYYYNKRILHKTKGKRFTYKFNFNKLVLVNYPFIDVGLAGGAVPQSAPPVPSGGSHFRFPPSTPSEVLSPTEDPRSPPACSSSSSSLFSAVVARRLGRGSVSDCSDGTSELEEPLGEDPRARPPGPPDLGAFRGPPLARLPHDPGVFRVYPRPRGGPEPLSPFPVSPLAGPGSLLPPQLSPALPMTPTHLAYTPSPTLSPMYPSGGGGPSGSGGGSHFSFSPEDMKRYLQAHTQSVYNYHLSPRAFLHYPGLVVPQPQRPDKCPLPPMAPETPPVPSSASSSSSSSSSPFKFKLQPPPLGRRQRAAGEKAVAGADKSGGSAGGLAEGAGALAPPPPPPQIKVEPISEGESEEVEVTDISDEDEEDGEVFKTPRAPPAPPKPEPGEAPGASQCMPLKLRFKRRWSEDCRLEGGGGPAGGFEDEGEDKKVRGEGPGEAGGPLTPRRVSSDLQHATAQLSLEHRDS
Method in brief: as §1

[13] = target: T9, ETV3L (Homo sapiens, UniProt Q6ZN32 1-361)
T9 sequence: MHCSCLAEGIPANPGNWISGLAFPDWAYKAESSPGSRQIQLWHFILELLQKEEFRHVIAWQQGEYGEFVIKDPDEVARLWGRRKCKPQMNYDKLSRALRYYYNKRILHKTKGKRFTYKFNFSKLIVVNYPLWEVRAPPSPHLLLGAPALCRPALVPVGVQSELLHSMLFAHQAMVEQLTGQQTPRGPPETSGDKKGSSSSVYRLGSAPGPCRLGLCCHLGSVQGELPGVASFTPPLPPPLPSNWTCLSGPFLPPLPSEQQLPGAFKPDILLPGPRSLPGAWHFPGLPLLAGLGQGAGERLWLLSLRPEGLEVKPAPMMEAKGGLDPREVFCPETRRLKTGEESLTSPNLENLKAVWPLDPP
Method in brief: as §1

[14] = target: T10, ETS2 (Homo sapiens, UniProt P15036 1-469)
T10 sequence: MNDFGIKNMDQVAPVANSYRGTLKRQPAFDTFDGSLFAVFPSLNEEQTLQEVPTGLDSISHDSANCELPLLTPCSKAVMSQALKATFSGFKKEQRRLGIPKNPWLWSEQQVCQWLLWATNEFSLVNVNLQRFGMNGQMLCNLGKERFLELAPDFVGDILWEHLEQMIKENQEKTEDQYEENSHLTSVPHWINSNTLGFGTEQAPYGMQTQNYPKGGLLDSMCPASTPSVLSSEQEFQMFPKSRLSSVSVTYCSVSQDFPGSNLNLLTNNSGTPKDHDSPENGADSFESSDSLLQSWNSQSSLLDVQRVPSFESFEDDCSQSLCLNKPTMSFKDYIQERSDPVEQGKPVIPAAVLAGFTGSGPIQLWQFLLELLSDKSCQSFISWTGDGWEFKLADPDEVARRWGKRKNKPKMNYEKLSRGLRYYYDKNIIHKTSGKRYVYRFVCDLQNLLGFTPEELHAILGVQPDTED
Method in brief: as §1

[15] = target: T11, ETV7 (Homo sapiens, UniProt Q9Y603 1-341)
T11 sequence: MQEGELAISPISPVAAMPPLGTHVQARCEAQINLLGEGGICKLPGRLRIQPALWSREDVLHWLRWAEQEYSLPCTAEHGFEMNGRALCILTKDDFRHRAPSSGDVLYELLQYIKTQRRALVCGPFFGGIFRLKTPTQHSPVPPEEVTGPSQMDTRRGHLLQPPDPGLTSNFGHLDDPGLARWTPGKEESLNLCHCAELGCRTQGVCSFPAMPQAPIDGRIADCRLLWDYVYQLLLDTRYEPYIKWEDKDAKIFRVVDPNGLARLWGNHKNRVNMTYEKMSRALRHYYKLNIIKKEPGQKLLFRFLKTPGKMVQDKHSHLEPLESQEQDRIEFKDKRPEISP
Method in brief: as §1

[16] = target: T12, ETV3 (Homo sapiens, UniProt P41162-2 1-143)
T12 sequence: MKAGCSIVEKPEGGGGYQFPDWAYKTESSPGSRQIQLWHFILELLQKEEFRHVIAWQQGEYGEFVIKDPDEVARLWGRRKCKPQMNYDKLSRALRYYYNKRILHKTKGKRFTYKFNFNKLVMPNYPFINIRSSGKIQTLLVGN
Method in brief: as §1

[17] = target: ETV6 (Homo sapiens, UniProt P41212 1-452)
Method in brief: as §1

Chain of ETV6 (P41212 whole entry): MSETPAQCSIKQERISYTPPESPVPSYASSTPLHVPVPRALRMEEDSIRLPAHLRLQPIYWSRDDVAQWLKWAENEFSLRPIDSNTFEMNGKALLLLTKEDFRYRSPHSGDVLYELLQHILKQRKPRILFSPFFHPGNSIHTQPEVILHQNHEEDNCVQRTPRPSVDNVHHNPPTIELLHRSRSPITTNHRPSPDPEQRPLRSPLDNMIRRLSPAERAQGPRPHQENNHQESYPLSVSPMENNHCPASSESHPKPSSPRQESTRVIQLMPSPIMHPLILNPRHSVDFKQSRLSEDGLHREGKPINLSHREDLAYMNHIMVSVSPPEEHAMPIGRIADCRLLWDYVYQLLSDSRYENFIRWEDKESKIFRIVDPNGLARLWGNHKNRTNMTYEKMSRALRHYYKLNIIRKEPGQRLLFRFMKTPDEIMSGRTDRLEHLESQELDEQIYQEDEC
Chain of ELF1 (P32519 whole entry): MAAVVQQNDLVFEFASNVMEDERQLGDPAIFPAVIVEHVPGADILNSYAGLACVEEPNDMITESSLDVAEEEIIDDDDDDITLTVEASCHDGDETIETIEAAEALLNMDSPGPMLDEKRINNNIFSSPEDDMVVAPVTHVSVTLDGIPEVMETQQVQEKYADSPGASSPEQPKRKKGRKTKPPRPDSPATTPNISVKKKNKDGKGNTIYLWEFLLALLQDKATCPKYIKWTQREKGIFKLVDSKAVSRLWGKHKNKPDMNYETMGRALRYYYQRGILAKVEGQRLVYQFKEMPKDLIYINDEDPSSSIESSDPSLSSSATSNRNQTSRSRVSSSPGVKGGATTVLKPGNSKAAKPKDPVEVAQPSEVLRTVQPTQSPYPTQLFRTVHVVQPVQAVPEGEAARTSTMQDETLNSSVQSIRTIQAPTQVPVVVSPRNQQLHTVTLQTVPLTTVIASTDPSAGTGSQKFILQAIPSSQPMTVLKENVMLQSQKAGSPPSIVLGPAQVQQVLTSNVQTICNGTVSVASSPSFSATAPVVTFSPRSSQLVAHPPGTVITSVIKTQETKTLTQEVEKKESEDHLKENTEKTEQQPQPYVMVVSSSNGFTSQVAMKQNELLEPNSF
Chain of ELF4 (Q99607 whole entry): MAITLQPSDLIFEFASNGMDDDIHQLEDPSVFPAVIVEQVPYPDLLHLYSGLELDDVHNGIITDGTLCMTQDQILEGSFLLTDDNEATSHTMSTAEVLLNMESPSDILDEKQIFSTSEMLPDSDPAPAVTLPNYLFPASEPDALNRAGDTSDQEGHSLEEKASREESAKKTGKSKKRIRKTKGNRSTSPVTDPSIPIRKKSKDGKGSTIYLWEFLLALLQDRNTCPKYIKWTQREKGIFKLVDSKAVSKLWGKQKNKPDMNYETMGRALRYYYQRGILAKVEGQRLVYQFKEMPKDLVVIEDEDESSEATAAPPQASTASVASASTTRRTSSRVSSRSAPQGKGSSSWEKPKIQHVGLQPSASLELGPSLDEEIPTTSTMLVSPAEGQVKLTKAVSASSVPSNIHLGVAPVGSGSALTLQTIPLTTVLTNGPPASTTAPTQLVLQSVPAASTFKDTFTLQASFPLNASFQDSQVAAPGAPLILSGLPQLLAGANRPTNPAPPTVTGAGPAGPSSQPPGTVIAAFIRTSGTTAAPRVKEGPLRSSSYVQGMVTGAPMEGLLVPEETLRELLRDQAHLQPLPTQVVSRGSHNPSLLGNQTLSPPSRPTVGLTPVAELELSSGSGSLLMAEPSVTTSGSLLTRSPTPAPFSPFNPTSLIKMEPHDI
Chain of ETV1 (P50549 whole entry): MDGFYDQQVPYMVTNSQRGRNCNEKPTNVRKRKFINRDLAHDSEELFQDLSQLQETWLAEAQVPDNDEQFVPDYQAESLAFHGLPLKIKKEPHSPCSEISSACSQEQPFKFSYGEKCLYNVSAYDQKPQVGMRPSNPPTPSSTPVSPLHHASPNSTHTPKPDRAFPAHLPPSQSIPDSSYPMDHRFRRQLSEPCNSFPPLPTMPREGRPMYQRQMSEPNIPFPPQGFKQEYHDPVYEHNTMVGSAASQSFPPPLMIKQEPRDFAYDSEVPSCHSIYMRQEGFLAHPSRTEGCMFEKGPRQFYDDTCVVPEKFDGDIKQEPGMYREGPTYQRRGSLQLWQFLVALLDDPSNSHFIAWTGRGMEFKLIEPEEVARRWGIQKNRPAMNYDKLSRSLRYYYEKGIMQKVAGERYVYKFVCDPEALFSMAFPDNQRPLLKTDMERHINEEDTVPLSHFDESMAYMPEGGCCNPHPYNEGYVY
Chain of ETV5 (P41161 whole entry): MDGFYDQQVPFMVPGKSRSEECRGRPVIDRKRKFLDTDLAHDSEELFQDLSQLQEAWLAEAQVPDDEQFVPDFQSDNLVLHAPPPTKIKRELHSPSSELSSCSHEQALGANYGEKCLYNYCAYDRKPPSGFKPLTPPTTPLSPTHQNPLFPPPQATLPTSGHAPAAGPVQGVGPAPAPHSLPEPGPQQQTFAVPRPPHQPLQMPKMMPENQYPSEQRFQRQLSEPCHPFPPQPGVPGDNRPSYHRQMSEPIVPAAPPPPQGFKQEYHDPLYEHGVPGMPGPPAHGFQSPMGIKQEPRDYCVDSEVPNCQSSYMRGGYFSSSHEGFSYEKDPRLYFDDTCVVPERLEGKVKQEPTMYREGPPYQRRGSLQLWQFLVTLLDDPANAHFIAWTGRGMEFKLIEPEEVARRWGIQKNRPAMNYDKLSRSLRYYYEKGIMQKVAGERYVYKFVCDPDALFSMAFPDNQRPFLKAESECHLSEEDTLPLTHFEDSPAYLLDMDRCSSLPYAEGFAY

What does the source list for TCACCG?
binding signal [1]: 1.16 fold enrichment (6-mer frequency, TF over GST control); binding signal [2]: 1.2 fold enrichment (6-mer frequency, TF over GST control); binding signal [3]: 1.14 fold enrichment (6-mer frequency, TF over GST control); binding signal [4]: 1.11 fold enrichment (6-mer frequency, TF over GST control); binding signal [5]: 1.05 fold enrichment (6-mer frequency, TF over GST control); binding signal [6]: 1.18 fold enrichment (6-mer frequency, TF over GST control); binding signal [7]: 1.13 fold enrichment (6-mer frequency, TF over GST control); binding signal [8]: 1.21 fold enrichment (6-mer frequency, TF over GST control); binding signal [9]: 1.04 fold enrichment (6-mer frequency, TF over GST control); binding signal [10]: 1.07 fold enrichment (6-mer frequency, TF over GST control); binding signal [11]: 1.15 fold enrichment (6-mer frequency, TF over GST control); binding signal [12]: 1.05 fold enrichment (6-mer frequency, TF over GST control); binding signal [13]: 1.09 fold enrichment (6-mer frequency, TF over GST control); binding signal [14]: 1.15 fold enrichment (6-mer frequency, TF over GST control); binding signal [15]: 1.02 fold enrichment (6-mer frequency, TF over GST control); binding signal [16]: 1.05 fold enrichment (6-mer frequency, TF over GST control); binding signal [17]: 1.03 fold enrichment (6-mer frequency, TF over GST control)
